Test results: PubChem BioAssay AID1347072 (National Center for Advancing Translational Sciences (NCATS), 2019)
Hit rate of the full screen: of about 44,000 compounds, fewer than 10 were called active. Roughly 2% stayed inconclusive and do not appear here. Only a sample is shown. Unmarked numbers belong to inactive results. Calls come from the whole dose curve; as a rule, active = well fitted curve in the direction sought with a large enough effect; inconclusive = small, poorly fitted or top-dose-only effect, or another doubt; inactive = no such curve, though single readings can be large or run the other way.

Each molecule was assayed against Galactokinase (Homo sapiens) (UniProt P51570) (assay: qHTS Assay for Inhibitors of Human Galactokinase (GALK): NCGC Sytravon Library Screen). Settings: recombinant GALK, Kinase-Glo ATP luminescence, 1 h; series mostly up to 57.5 µM; activity, negative = inhibition: at the top concentration.
Excerpt: Inherited deficiency of galactose-1-phosphate uridyltransferase (GALT) can result in a potentially lethal disorder called Classic Galactosemia (OMIM 230400). Several lines of evidence indicate that an elevated level of galactose-1-phosphate (gal-1-p), the product of galactokinase (GALK), is a major, if not sole, pathogenic mechanism in patients with classic galactosemia. Therefore, finding inhibitors of GALK is a potential novel therapy for this inherent metabolic disease and is the long term goal of this project. This screen is run against the NCGC Sytravon compound library collection. GALK (provided by Kent Lai) was assayed using ATP and D-(+)-Galactose (Sigma-Aldrich cat# G0750) as substrates. Promega Kinase-Glo Plus technology was used to detect kinase activity. Reactions with and without GALK were used as negative and positive controls together with Protein Tyrosine Phosphatase CD45 inhibitor (EMD Bioscience cat# 540215) which is shown to inhibit GALK activity. Decrease in activity corresponds to inhibition of the enzyme is the desired outcome for this assay. NIH Molecular Libraries Probe Production Network [MLPCN] NIH Chemical Genomics Center [NCGC] Grant: R03 MH085689-01 PI Name: Kent Lai Ph.D., University of Utah
NCGC Assay Protocol Summary: Three uL/well of ATP-buffer solution (35 uM ATP, 20mM HEPES pH8.0, 5 mM MgCl2, 60 mM NaCl, 1 mM DTT, 0.01% BSA final concentration) was dispensed into 1536-well, assay plates (Greiner, solid white medium-binding plates) with Aurora Discovery BioRAPTR Flying Reagent Dispenser (FRD; Beckton-Dickenson). Compound solution (23 nL) was transferred to the assay plate using the Kalypsys 1536-pin tool. One uL/well GALK-galactose solution (5 nM GALK, 100 uM galactose, 20 mM HEPES pH8.0, 5 mM MgCl2, 60 mM NaCl, 1 mM DTT, 0.01% BSA final concentration) was then added using the FRD yielding a total kinase reaction volume of 4 uL/ well. After 1 hour of room temperature incubation, 4 uL Kinase-Glo Plus reagent was added for a final assay volume of 8 uL/ well. Luminescence was detected with the ViewLux plate reader (Perkin Elmer, Waltham, MA) after 10 min incubation using a 1 sec exposure time and 2x binning.

Galactokinase (Homo sapiens), sequence (P51570 whole entry, looked up): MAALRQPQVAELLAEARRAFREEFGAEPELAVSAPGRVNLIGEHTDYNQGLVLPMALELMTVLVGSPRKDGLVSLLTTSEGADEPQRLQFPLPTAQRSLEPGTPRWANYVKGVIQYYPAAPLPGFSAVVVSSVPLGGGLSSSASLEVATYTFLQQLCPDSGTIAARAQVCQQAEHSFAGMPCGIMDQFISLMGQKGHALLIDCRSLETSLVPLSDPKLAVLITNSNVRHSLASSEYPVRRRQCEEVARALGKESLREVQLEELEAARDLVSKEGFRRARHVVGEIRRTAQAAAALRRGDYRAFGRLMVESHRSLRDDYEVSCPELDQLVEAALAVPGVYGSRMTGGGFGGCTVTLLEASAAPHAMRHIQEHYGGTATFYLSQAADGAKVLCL

Row | Compound | activity, negative = inhibition
1 | CCOc1ccc(CNC(=O)C2CCN(c3nnc(-n4cccc4CNc4ccc(C)cc4)s3)CC2)cc1OC | 5.96%
2 | CCN1C(=O)c2ccccc2Sc2ccc(NC(=O)Cc3ccc(OC)cc3)cc21 | -0.32%
3 | Cc1ccc(C)c(S(=O)(=O)c2nnn3c2nc(N2CCOCC2)c2sccc23)c1 | 4.67%
4 | Cc1ccc(NC(=O)C2CCN(S(=O)(=O)c3cc(-c4noc(C)n4)ccc3C)CC2)c(C)c1 | -1.9%
5 | CCCC(=O)Nc1ccc2oc(-c3ccc(O)c(Br)c3)nc2c1 | -1.85%
6 | O=S(=O)(c1ccc(C2CCCCC2)cc1)N1CCN(c2ccc(Cl)c(Cl)c2)CC1 | 6.36%
7 | COc1ccc(-c2nn(CC(=O)NC3CCCC3)c3c2cnc2ccc(F)cc23)cc1 | 2.49%
8 | Cc1ccc2oc(=O)c3cnn(CC(=O)NCc4ccccc4Cl)c3c2c1 | -10.1%
9 | Cc1ccc(CN(C(=O)COc2ccc(Cl)cc2C)C2CCS(=O)(=O)C2)o1 (configuration not stated) | -0.903%
10 | CCN(CCCNC(=O)c1cc(Nc2ccc(OC)cc2)nc2ccccc12)c1cccc(C)c1 | -1.53%
11 | Cc1c(C)n(Cc2ccc(Cl)cc2)c2ccc(C(=O)N3CCN(c4ccccc4F)CC3)cc12 | 0.706%
12 | Cc1ccc(OCCSc2nc3ccc(NC(=O)COc4ccc(C)cc4)cc3s2)cc1 | 0.194%
13 | CCSc1nnc(NC(=O)c2cc(=O)c3cc(C)c(C)cc3o2)s1 | -0.836%
14 | O=C(CS(=O)(=O)c1cccc2nsnc12)N1CCN(c2cccc(Cl)c2)CC1 | -5.52%
15 | Cc1nc2ccn(Cc3cccnc3)c(=O)c2cc1C(=O)N1CCN(c2ccccc2F)CC1 | -1.96%
16 | O=C(CSc1nc2nccnc2c(=O)n1CCc1c[nH]c2ccccc12)Nc1ccccc1F | 3.23%
17 | CCn1cc(C(=O)OCC(=O)Nc2cc(C)cc(C)c2)c(=O)c2ccc(C)nc21 | -3.36%
18 | CCN1CCN(Cc2c(O)ccc3oc(C)c(C(=O)Nc4ccc(C)cc4C)c23)CC1 | 4.89%
19 | CC1CCCN(c2csc3ccc(F)cc3c2=O)C1 (configuration not stated) | -1.87%
20 | Cc1ccccc1CNC(=O)c1cccc(NC(=O)c2nsc3ccccc23)c1 | 2.23%
21 | CN(Cc1ccco1)S(=O)(=O)c1nnc(NC(=O)c2ccccc2)s1 | 0.829%
22 | Cc1ccc(F)cc1S(=O)(=O)N1CCC(c2nc3ccccc3s2)CC1 | -6.17%
23 | CCn1c2ccccc2c2cc(CN3CCN(Cc4cccc(Cl)c4)CC3)ccc21 | -18.5%
24 | CN(Cc1ccccc1)S(=O)(=O)c1ccc(F)c(C(=O)Nc2cccc(Cl)c2Cl)c1 | -0.737%
25 | O=C(Nc1cccc2cccnc12)c1cccc2c(Br)cccc12 | 0.56%
26 | CCOc1ccc(NC(=O)c2cc3c(=O)n(Cc4cccs4)ccc3nc2C)cc1 | -0.316%

Row | Compound | activity, negative = inhibition
27 | CCOc1ccccc1NC(=O)CN1CCCN(Cc2cccc(Cl)c2)S1(=O)=O | 0.419%
28 | CCOCCCNC(=O)c1c(NC(=O)Cc2coc3ccc(C)cc23)sc2c1CCC2 | 0.78%
29 | CCc1nn(CCCC(=O)NCc2ccc(C)cc2)c(=O)c2cc3occc3n12 | -3.24%
30 | CCOc1ccc(N(Cc2ccccc2)C(=O)c2nc(S(C)(=O)=O)ncc2Cl)cc1 | 9.16%
31 | CCCN(CCC)C(=O)Cn1c(=O)n(-c2ccc(Cl)cc2)c(=O)c2c3c(sc21)CCCCC3 | 5.05%
32 | Cc1ccc(Cl)cc1NC(=O)CSc1nccn1C | -7.44%
33 | CCN(CC)S(=O)(=O)c1ccc2c(c1)c(=O)c(C(=O)N1CCN(c3cccc(Cl)c3)CC1)cn2C | 9.01%
34 | COc1ccc(CCNC(=O)CCCCn2c(=O)c3ccccc3n(Cc3ccccc3)c2=O)cc1OC | -5.81%
35 | O=C(NCCc1ccc(Cl)cc1)c1ccc2nc(CCc3ccccc3)oc2c1 | -1.58%
36 | Cc1oc2ncn(CC(C)C)c(=O)c2c1C(=O)N1CCN(c2ccccc2F)CC1 | 1.39%
37 | CCCNC(=O)c1ccc(Cn2c(SCC(N)=O)nc3ccccc3c2=O)cc1 | 0.439%
38 | CCOC(=O)c1cc(NC(=O)c2ccc(F)cc2)c(=O)n2c1oc1ccccc12 | 0.179%
39 | COc1ccc(-n2c(=O)c3c(c4cc(OC)ccc4n3C)n(Cc3cccc(C)c3)c2=O)cc1 | 0.514%
40 | Cc1cccc(N2CCN(c3c(CN4CCCC4)c(=O)oc4ccccc34)CC2)c1C | 1.96%
41 | O=C(Nc1nnc(S(=O)(=O)N2CCCc3ccccc32)s1)c1cccc(F)c1 | 2.61%
42 | CC(C)c1ccc(NC(=O)CN(C)S(=O)(=O)c2ccc3c(c2)c(=O)n(C)c(=O)n3C)cc1 | 10.7%
43 | Cc1ccccc1CN1CCC(CNC(=O)c2c(C)oc3ncnc(N4CCCCC4)c23)CC1 | 0.952%
44 | CCOc1ccc(CNC(=O)C2CCCN(S(=O)(=O)N(CC)c3ccc(OCC)cc3)C2)cc1 (configuration not stated) | 1.86%
45 | COC(=O)c1ccccc1NC(=O)C(Cc1ccccc1)N1Cc2ccccc2C1=O (configuration not stated) | -3.55%
46 | O=C(NCCc1csc(-c2ccc(C(F)(F)F)cc2)n1)C(=O)Nc1ccc(F)c(Cl)c1 | 1.81%
47 | Cc1oc2ccc(O)c(CN3CCC(C)CC3)c2c1C(=O)Nc1ccccc1 | 2.63%
48 | O=C(CC(c1cccs1)N1Cc2ccccc2C1=O)Nc1ccc(F)c(F)c1 (configuration not stated) | -2.34%
49 | COc1ccccc1NC(=O)Cn1cnc2ccc(S(=O)(=O)N3CCC(C)CC3)cc2c1=O | -0.99%
50 | CCc1cccc(-n2nnc(-c3nsc(NC(=O)c4ccc(C)cc4)n3)c2C)c1 | 4.26%
51 | Cc1cccc(-n2ccnc2SCC(=O)Nc2cc(C(F)(F)F)ccc2Cl)c1 | -0.723%
52 | COc1ccc(-c2nc3scc(CCNS(=O)(=O)c4cc(F)ccc4OC)n3n2)cc1OC | -4.76%
